Test results taken from PubChem BioAssay (NCATS).
Records with an inconclusive call do not appear. A number with no mark means an inactive call. Calls of active or inactive are those of the source. The call rests on the fitted dose curve; in most records, active means well fitted cell-killing curve with a large enough effect; inconclusive means small, poorly fitted or top-dose-only effect, or effect the other way; inactive means no such curve, though single readings can be large or run the other way.

Experiment: Viability qHTS for spleen associated tyrosine kinase inhibitor (SYKi) naive MV4-11 cells (AID 1963823); further: nearly all actives have a fitted effect of over 40% in size
Details: MV4-11 AML viability, CellTiter-Glo luminescence, 72 h; series mostly up to 45 µM
How it was run: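 Luminescence from CellTiter-Glo, developed 10 min at room temperature, gave viability of MV4-11 cells never exposed to SYK inhibitor. Cells (500/well) had been incubated with compounds for 72 hr under standard culture conditions.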
Potency means the concentration at half of the fitted maximal effect.

SMILES | Potency | viability (% of control)
CCOC(=O)COc1ccc2c(c1)C[C@@H](NC[C@H](O)c1cccc(Cl)c1)CC2 | 18.4 µM (active) | –
CC(=O)c1cc2c(cc1O)OC(C)(C)C=C2 | inactive | –
O=C(O)Cc1cn(C2OCC(O)C(O)C2O[C@@H]2O[C@H](CO)[C@@H](O)[C@H](O)[C@H]2O)c2ccccc12 (stereo not given in full) | inactive | –
O=C(C(c1ccccc1)c1ccccc1)N1CCN(CC(O)COc2cccc3ncccc23)CC1 (stereo not given) | 20.9 µM (active) | –
CC1CCC2(C(=O)O)CCC3(C)C(=CCC4C5(C)CCC(OC(=O)/C=C/c6ccccc6)C(C)(C)C5CCC43C)C2C1C (stereo not given) | inactive | –
CC1OC(OC2C(O)C(C(=O)O)OC(OC3CCC4(C)C(CCC5(C)C4C=CC4=C6CC(C)(C)CC(O)C6(C)CCC45C)C3(C)C)C2OC2OCC(O)C(O)C2O)C(O)C(O)C1O (stereo not given) | – | 89.1% [at 9.25 µM]
Cc1cc(-c2cc(O)ccc2Cl)cc2nnc(Nc3ccc(OCCN4CCCC4)cc3)nc12 | 1.84 µM (active) | –
O=c1c2cccnc2n(-c2cccc([N+](=O)[O-])c2)c(=O)n1Cc1ccncc1 | inactive | –
Cc1nc(CN(C)c2ncnc3ccc(-c4ccc5c(c4)OCO5)cc23)cs1 | 3.26 µM (active) | –
CC(=O)O[C@H]1[C@H](C)[C@@H](O)[C@H]2[C@@H]1C=C(C(=O)O)[C@H]1C[C@@H]3[C@H]([C@H]21)[C@H]1C(=O)O[C@@H]2CC[C@@]3(C)O[C@]1(O)[C@@H]2C | inactive | –
CC1(O)CCC2C(C(=O)O)=COC(OC3OC(CO)C(O)C(O)C3OC(=O)/C=C/c3ccc(O)cc3)C21 (stereo not given) | inactive | –
C[C@@H]1C(=O)O[C@H]2C[C@]34[C@H]5C[C@@H](C(C)(C)C)[C@]36[C@@H](OC(=O)[C@H]6O)O[C@]4(C(=O)O5)[C@]21O | inactive | –
C=CC(=O)N1CCCC(n2nc(-c3ccc(Oc4ccccc4)cc3)c3c(N)ncnc32)C1 (stereo not given) | 0.58 µM (active) | –
CC(C#N)C(C)O[C@@H]1O[C@H](CO)[C@@H](O)[C@H](O)[C@H]1O (stereo not given in full) | inactive | –
CC(=O)C=C=C1C(C)(C)CC(O)CC1(C)O[C@@H]1O[C@H](CO[C@H]2OC[C@](O)(CO)[C@H]2O)[C@@H](O)[C@H](O)[C@H]1O (stereo not given in full) | inactive | –
CC1=CC(=O)CC(C)(C)C1/C=C/C(C)O[C@@H]1O[C@H](CO)[C@@H](O)[C@H](O)[C@H]1O[C@@H]1OC[C@](O)(CO)[C@H]1O (stereo not given in full) | inactive | –
N#CC(=C(/N)Sc1ccccc1N)/C(C#N)=C(/N)Sc1ccccc1N | 10.3 µM (active) | –
CC1OC(O[C@@H]2[C@H](O)[C@@H](OC3OC(CO)C(O)C(O)C3O)[C@H](OC(=O)[C@]34CCC(C)(C)C[C@H]3C3=CCC5[C@@]6(C)CC[C@H](O[C@@H]7O[C@H](C(=O)O)[C@@H](O)[C@H](O[C@@H]8OC[C@@H](O)[C@H](O)[C@H]8O)[C@H]7O[C@@H]7O[C@H](CO)[C@H](O)[C@H](O)[C@H]7O)[C@@](C)(C=O)C6CC[C@@]5(C)[C@]3(C)C[C@H]4O)O[C@@H]2C)C(O)C(O)C1OC1OCC(O)C(O)C1O (stereo not given in full) | – | 87.4% [at 4.97 µM]
C[C@@H]1O[C@@H](O[C@H]2[C@H](O)[C@@H](C(=O)O)O[C@@H](O[C@H]3CC[C@@]4(C)C(CC[C@]5(C)C4CC=C4C6CC(C)(C)CC[C@]6(C(=O)O)CC[C@]45C)C3(C)C)[C@@H]2O[C@@H]2O[C@H](CO)[C@@H](O)[C@H](O)[C@H]2O)[C@H](O)[C@H](O)[C@H]1O (stereo not given in full) | – | 72.6% [at 9.25 µM]
C=C[C@@](C)(O)CC/C=C(\C)C(=O)O[C@@H]1[C@@H]2O[C@]2(C)[C@H]2[C@H](O[C@@H]3O[C@H](CO)[C@@H](O)[C@H](O)[C@H]3O)OC=C[C@@]12O | inactive | –

SMILES | Potency | viability (% of control)
C/C(=N\N=C(N)N)c1cc(NC(=O)CCCCCCCCC(=O)Nc2cc(/C(C)=N/N=C(N)N)cc(/C(C)=N/N=C(N)N)c2)cc(/C(C)=N/N=C(N)N)c1 | 18.4 µM (active) | –
CC1OC(OC2C(CO)OC(OCC3OC(OC(=O)C45CCC(C)(C)CC4C4=CCC6C7(C)CCC(OC8OC(C(=O)O)C(O)C(OC9OC(CO)C(O)C(O)C9O)C8O)C(C)(C)C7CCC6(C)C4(C)CC5)C(O)C(O)C3O)C(O)C2O)C(O)C(O)C1O (stereo not given) | – | 92.6% [at 9.25 µM]
COc1cc(CCc2ccccc2)c(C(=O)O)c2c1CC(C(C)(C)O)O2 (stereo not given) | inactive | –
CC(C)(C(=O)NCC(F)(F)C(F)(F)F)C(=O)NC1C(=O)Nc2ccccc2-c2ccccc21 (stereo not given) | 14.6 µM (active) | –
C=C[C@H](/C=C\c1ccc(O)cc1)c1ccc(O)cc1 | 18.4 µM (active) | –
OCC1OC(Oc2cc(O)cc(/C=C/c3ccc(OC4OC(CO)C(O)C(O)C4O)cc3O)c2)C(O)C(O)C1O (stereo not given) | inactive | –
CC1(C)CC[C@]2(C(=O)O[C@@H]3O[C@H](CO[C@@H]4O[C@H](CO)[C@@H](O)[C@H](O)[C@H]4O[C@@H]4O[C@H](CO)[C@H](O)[C@H](O)[C@H]4O)[C@@H](O)[C@H](O[C@@H]4O[C@H](CO)[C@@H](O)[C@H](O)[C@H]4O)[C@H]3O)CC[C@]3(C)C(=CCC4[C@@]5(C)CC[C@H](O[C@@H]6OC[C@@H](O)[C@H](O)[C@H]6O)[C@@](C)(C(=O)O)C5CC[C@]43C)[C@@H]2C1 (stereo not given in full) | – | 76.7% [at 9.25 µM]
COc1nc2ccc(Br)cc2cc1[C@@H](c1ccccc1)[C@@](O)(CCN(C)C)c1cccc2ccccc12 | 6.51 µM (active) | –
CN(C)c1nc2c(Br)c(Br)c(Br)c(Br)c2[nH]1 | 11.6 µM (active) | –
CC(O)/C=C/C1(O)C(C)C(O[C@@H]2O[C@H](CO)[C@@H](O)[C@H](O)[C@H]2O)C(O)CC1(C)C (stereo not given in full) | inactive | –
CC(=O)C1=C(O)C=C2Oc3c(C(C)=O)c(O)c(C)c(O)c3[C@]2(C)C1=O | inactive | –
Clc1ccccc1CNCC1CCC(CNCc2ccccc2Cl)CC1 (stereo not given) | 11.6 µM (active) | –
C=C1C(=O)O[C@@H]2[C@H]1CC(=O)[C@H](C)[C@@](O)(C(=O)/C=C/C)[C@H]2OC(=O)C(C)CC (stereo not given in full) | 0.36 µM (active) | –
CCOC(=O)C1=Cc2ccc(C(F)(F)C(F)(F)F)cc2N=C(N)C1 | 20.6 µM (active) | –
COc1ccc([C@H]2OC[C@H]3O[C@@H](O[C@H]4[C@@H]2NC[C@@H]4O)[C@H](O)[C@H]3O)cc1 | 0.64 µM (active) | –
CC/C=C\[C@H](O)[C@H](O)C1=C(C)C(=O)[C@]2(O1)C(=O)N[C@@](OC)(C(=O)c1ccccc1)[C@@H]2O | inactive | –
C=C1CC2OC(=O)C(=C)C2C(OC(=O)/C(C)=C\C)CC2(C)OC1=CC2=O (stereo not given) | 0.453 µM (active) | –
O=C1OCc2cc3cccc(O[C@@H]4O[C@H](CO)[C@@H](O)[C@H](O)[C@H]4O)c3c(O)c21 | inactive | –
CC/C=C/C(O)C(O)C1=C(C)C(=O)C2(O1)C(=O)NC(OC)(C(=O)c1ccccc1)C2O (stereo not given) | inactive | –
C=C1C(=O)OC2C1CCC(=C)C1CC(OC(C)=O)C(=C)C12 (stereo not given) | 3.26 µM (active) | –
